Screening results (PubChem BioAssay)
GSH bead fluor = compound fluoresces at 488/530 nm on GSH beads; fluorescence (KMESF) at 10 µM; AID 1776; GSH beads flow cytometry, compound fluorescence 488/530 nm; hits give high values; hit rate 0.25% among 190,000; in the data active means fluorescence above about 89;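 further: glutathione beads carrying GST-tagged Bcl family fusion proteins plus one bare bead set; values are compound well signal with DMSO vehicle wells as background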
RGS7-Gao = modulates binding of RGS7 to human Galphao; binding response (% of control), % at 10 µM; AID 1439; P09471; Multiplexed bead flow cytometry; actives lie on both sides; hit rate 0.35% among 220,000; in the data active means binding response below about 49% or above about 150%; inconclusive means no clear call, values can overlap the other calls; inactive means in between;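 further: fluorescent Galphao held in activated GDP-AlF4 state binding bead-coupled RGS7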
Target sequence (P09471 whole entry, looked up): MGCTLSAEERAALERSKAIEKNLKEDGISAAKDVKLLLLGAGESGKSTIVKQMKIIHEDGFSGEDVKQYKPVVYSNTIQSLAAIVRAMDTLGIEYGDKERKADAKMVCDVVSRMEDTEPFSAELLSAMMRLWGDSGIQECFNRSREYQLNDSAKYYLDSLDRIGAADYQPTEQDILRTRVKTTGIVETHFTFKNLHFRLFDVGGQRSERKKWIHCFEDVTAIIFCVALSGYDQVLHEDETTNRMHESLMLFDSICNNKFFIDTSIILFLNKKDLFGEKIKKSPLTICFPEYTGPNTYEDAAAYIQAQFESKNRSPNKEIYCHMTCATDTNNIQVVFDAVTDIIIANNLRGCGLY
Avidin bead fluor = avidin bead compound fluorescence profile | Avidin beads, compound fluorescence 488/530 nm, flow cytometry; hits give high values | fluorescence (KMESF) at 10 µM | hit rate 0.38% among 220,000 | AID 1775; in the data active means fluorescence above about 47
RGS4-Gao reg = modulates binding of RGS4 to human Galphao; Multiplexed bead flow cytometry; actives lie on both sides; binding response (% of control), % at 10 µM; hit rate 0.33% among 220,000; P09471; in the data active means binding response below about 49% or above about 150%; inactive means in between;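 further: fluorescent Galphao activated with aluminum fluoride binding bead-coupled RGS4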
RGS8-Gao reg = human RGS8-Galphao interaction regulation | P09471 | multiplexed bead flow cytometry, RGS8-Galphao binding; actives lie on both sides | response (percent of control binding), % at 10 µM | hit rate 0.34% among 220,000 | AID 1423; in the data active means response below about 60% or above about 140%; inactive means in between;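 further: Galphao activated as the GDP aluminium fluoride complex binding bead-coupled RGS8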
RGS16-Gao HTS = RGS16-Galphao interaction regulator (human); O15492+P09471; bead-based flow cytometry RGS16-Galphao binding, fluorescence; actives lie on both sides; binding response (% of control), % at 10 µM; hit rate 0.38% among 220,000; AID 1441;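 further: Galphao activated by GDP with aluminum fluoride before binding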
RGS-Gao = RGS4-Galphao interaction regulator (human) | shares compounds with RGS16-Gao HTS | multiplexed bead flow cytometry, RGS–Galpha-o binding | RGS4–Galpha-o binding response, % at 10 µM | hit rate 99% among 1,600;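 further: fluorescently labeled Galpha-o bound to GDP with aluminium fluoride binding biotinylated RGS beads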
Biotin-avidin = biotin-avidin bead binding disruption counter-screen | shares compounds with RGS16-Gao HTS | streptavidin beads, fluorescein-biotin binding, flow cytometry | inhibition, % at 10 µM | 1,700 tested, under 10 active | AID 1783;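 active means inhibition above 50%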;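 further: median green fluorescence of gated singlet beads compared with DMSO control wells; 0% = DMSO wells and 100% = complete loss of bead fluorescence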
RGS8-Gao confirm = RGS8-Galphao interaction regulation, single point confirmation; shares compounds with RGS16-Gao HTS; bead-based flow cytometry RGS8-Galphao binding, fluorescence; actives lie on both sides; binding response (% of control), % at 10 µM; hit rate 3% among 1,700; AID 1836; in the data active means binding response below about 72% or above about 130%; inactive means in between;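 further: Galphao activated as GDP AlF4 complex before binding bead RGS8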
RGS7-Gao single = confirmation of regulators of human RGS7-Galphao interaction. shares compounds with RGS16-Gao HTS. bead-based flow cytometry RGS7-Galphao binding; actives lie on both sides. response (percent of control binding), % at 10 µM. hit rate 7.8% among 1,700. AID 1837; in the data active means response below about 75% or above about 130%; inactive means in between;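 further: fluorescent Galphao activated with GDP and aluminum fluoride binding bead-coupled RGS7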
RGS16-Gao single = confirmation of regulators of human RGS16-Galphao interaction; bead-based flow cytometry, RGS16-Galphao binding; actives lie on both sides; AID 1838; shares compounds with RGS16-Gao HTS; hit rate 4% among 1,700; response (% of control binding), % at 10 µM; in the data active means response below about 74% or above about 130%; inactive means in between;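 further: Galphao activated as the GDP aluminium fluoride complex binding bead-coupled RGS16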
RGS4-Gao single = RGS4-Galphao interaction regulation, single point confirmation | shares compounds with RGS16-Gao HTS | RGS4-Galphao binding, multiplexed bead flow cytometry; actives lie on both sides | binding response (% of control), % at 10 µM | hit rate 4% among 1,700; in the data active means binding response below about 74% or above about 130%; inactive means in between
RGS19-Gao single = RGS19-Galphao interaction regulation, single point confirmation. shares compounds with RGS16-Gao HTS. hit rate 5% among 1,700. bead-based flow cytometry RGS19-Galphao binding; actives lie on both sides. response (percent of control binding), % at 10 µM; in the data active means response below about 50% or above about 160%; inactive means in between;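 further: 100% = no compound control and 0% = blank background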
Target sequence (P09471 whole entry, looked up): as above
Target sequence (P49795 whole entry, looked up): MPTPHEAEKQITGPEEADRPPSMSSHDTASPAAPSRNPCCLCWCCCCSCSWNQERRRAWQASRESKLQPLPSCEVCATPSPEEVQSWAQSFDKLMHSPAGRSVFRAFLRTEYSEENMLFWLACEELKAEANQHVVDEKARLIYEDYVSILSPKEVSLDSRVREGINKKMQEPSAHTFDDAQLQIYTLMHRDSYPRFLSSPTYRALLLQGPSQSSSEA
The depositor's hits bear a star; u = inconclusive; x = no result shown; [ ] = another dose, or the depositor's remark. In the library only some 1.2% were active in any assay of this set; here they are far more common. Unless noted, how the calls were made is not given here.

SMILES	GSH bead fluor	RGS7-Gao	Avidin bead fluor	RGS4-Gao reg	RGS8-Gao reg	RGS16-Gao HTS	RGS-Gao	Biotin-avidin	RGS8-Gao confirm	RGS7-Gao single	RGS16-Gao single	RGS4-Gao single	RGS19-Gao single
COc1ccccc1NC(=O)CN1CCN(CC(=O)Nc2ccc(Cl)c(C(F)(F)F)c2)CC1	6	103	9	105	106	103	x	x	x	x	x	x	x
CC(C)CC(NC(=O)C(NC(=O)C(Cc1ccc(OCc2ccccc2)cc1)NC(=O)OC(C)(C)C)C(C)C)C(N)=O (stereo unspecified)	13	108	10	104	116	183*[activator]	104*	-1	101	93	100	98	95
CN(C)S(=O)(=O)N1C(=O)c2ccccc2C1=O	x	u	7	101	101	97	x	x	x	x	x	x	x
CC(OC(=O)c1ccccc1NS(=O)(=O)c1cccc(N)c1)C(=O)N(C)Cc1ccccc1 (stereo unspecified)	8	86	8	91	73	12*	91*	1	100	104	102	102	91
O=C(C1CCC(CNS(=O)(=O)c2cccs2)CC1)N1CCCCC1 (stereo unspecified)	35	95	4	93	93	55	x	x	x	x	x	x	x
NS(=O)(=O)c1ccc(NC(=O)N[C@@H](Cc2ccccc2)C(=O)O)cc1	61	102	6	102	103	101	x	x	x	x	x	x	x
CCOCC(=O)Nc1c(C(=O)Nc2ccc3c(c2)OCCO3)oc2ccccc12	8	132	25	130	133	140	x	x	x	x	x	x	x
COc1ccc(S(=O)(=O)N2CCOCC2)cc1NC(=O)Cc1ccccc1Cl	18	107	14	103	102	102	x	x	x	x	x	x	x
CC1=C(C(=O)Nc2ccc(C)cc2)C(c2cccs2)NC(=S)N1 (stereo unspecified)	15	46*	7	54	67	49	54*	-2	110	105	112	104	118
Cc1cc([N+](=O)[O-])nn1CCCC(=O)NCc1ccc(F)cc1	23	95	22	94	98	102	x	x	x	x	x	x	x
C=CCn1c(C)c(C(C)=O)c(N2CCN(C(c3ccccc3)c3ccccc3)CC2)nc1=S	18	108	18	109	103	126	x	x	x	x	x	x	x
CC(C)(C)c1ccc(C(=O)NNc2cc(N3CCCCC3)nc(N3CCCCC3)n2)cc1	119*	643*[activator]	175*	842*[activator]	173*[activator]	560*[activator]	x	1	105	113	104	108	100
CC1CCc2nc(NC(=O)CN3CCN(c4ccccc4)CC3)sc2C1 (stereo unspecified)	11	103	17	104	104	105	x	x	x	x	x	x	x
CC1=CN2CC(O)CN=C2C=C1 (stereo unspecified)	39	x	x	x	x	x	x	2	100	95	98	99	108
COC(=O)c1ccccc1NS(=O)(=O)c1ccc(NC(C)=O)cc1	14	151*[activator]	19	128	134	137	128*	2	100	104	101	102	92
N#CC1=C(N)N=C(SCc2ccccc2)C(C(N)=O)C12CCCCC2 (stereo unspecified)	7	107	5	108	142*[activator]	268	108*	x	x	x	x	x	x
CCCCOc1ccc(C(=O)NCC2(c3ccc(OC)cc3)CCOCC2)cc1	11	97	23	97	95	100	x	x	x	x	x	x	x
O=C(CSc1nnc(Cc2cccs2)n1-c1ccc(Cl)cc1)NCc1ccc2c(c1)OCO2	14	99	9	96	100	100	x	x	x	x	x	x	x
CCOC(=O)c1cc2sccc2n1CC(=O)N1CCCC1	31	150*[activator]	48*	113	104	121	113*	-1	96	96	96	95	94
CCN(CC(=O)NC(C)(C)C)C(=O)c1ccc2c(c1)S(=O)(=O)c1ccccc1C2=O	7	104	26	104	106	111	x	x	x	x	x	x	x
CCc1nccn1S(=O)(=O)c1cc(C)c(OC)cc1C	17	103	5	102	106	113	x	x	x	x	x	x	x
O=C(Nc1ccc2c(c1)OCO2)N1CCN(c2ccccc2Cl)CC1	14	99	14	103	100	100	x	x	x	x	x	x	x
O=C(c1cccnc1Nc1ccc2c(c1)CCC2)N1CCOCC1	16	-1.2*	-3	-3.1*	8.5*	-1.9*	x	-2	101	96	102	101	101
O=C(CN1CCN(C(=O)c2ccco2)CC1)Nc1ccc2c(c1)OCCO2	36	178*[activator]	223*	122	99	108	122*	0	97	94	95	99	98
CC(=O)N1CCc2c(sc(NC(=O)CN3C(=O)c4ccccc4C3=O)c2C(N)=O)C1	18	157*[activator]	6	146	140	150	146*	-1	105	112	106	109	97
SMILES	GSH bead fluor	RGS7-Gao	Avidin bead fluor	RGS4-Gao reg	RGS8-Gao reg	RGS16-Gao HTS	RGS-Gao	Biotin-avidin	RGS8-Gao confirm	RGS7-Gao single	RGS16-Gao single	RGS4-Gao single	RGS19-Gao single
O=C(NC(=S)Nc1ccc2c(c1)OCCO2)c1cccc2ccccc12	20	101	5	102	104	101	x	x	x	x	x	x	x
Cc1ccc(N(C(=O)Nc2ccccc2)C2=NCCC2)cc1	x	u	1	44*	72	54	x	-1	98	47*	80	57*	84
CC(C)CCNC(=O)NC(=O)COC(=O)C1=COCCO1	17	17*	2	21*	13*	9.2*	x	-1	101	100	101	104	98
CCOC(=O)N1CCN(CC(=O)Nc2c(C(=O)OC)[nH]c3ccccc23)CC1	18	175*[activator]	106*	124	98	103	124*	0	106	99	110	107	100
O=C(NC(=S)Nc1nc2ccccc2s1)c1cccs1	6	105	14	107	103	109	x	x	x	x	x	x	x
CC(=O)c1ccc(NC(=O)C(C)OC(=O)c2ccc3c(c2)nc(C)n3-c2ccccc2)cc1 (stereo unspecified)	13	110	6	112	132	219*[activator]	112*	-1	104	103	106	105	112
CN(C)C(=S)Nc1ccc2c(c1)OCCO2	x	u	4	40*	69	46	x	0	100	97	101	101	112
